# Results as given in the supplement of paper PMC9694430.
# Assays:
# Experiment in all cases: thermal shift delta Tm vs DMSO control; higher = stronger stabilization (binding)
# Details in all cases: 12.5 µM; protein concentration 2 µM
# LOC_OS04G57630-cb004 = test system: LOC_OS04G57630-cb004
# Summary of the method: (§1)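 The melting temperature shift given here is a triplicate mean, measured against protein that received only DMSO. Melting temperatures came from Boltzmann fits of differential scanning fluorimetry data on E. coli-expressed, purified rice kinase domain constructs. Each 19.5 μl well contained 2 μM kinase, 100 mM potassium phosphate pH 7.5, 150 mM NaCl, 10% glycerol, 5 × SYPRO Orange and compound in DMSO. Plates were scanned from 25°C to 95°C at 0.05°C/s.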
# LOC_OS05G07850-cb002 = test system: LOC_OS05G07850-cb002
# Summary of the method: as §1
# LOC_OS05G16824-cb004 = test system: LOC_OS05G16824-cb004
# Summary of the method: as §1
# LOC_OS05G28520-cb001 = test system: LOC_OS05G28520-cb001
# Summary of the method: as §1
# LOC_OS05G30820-cb001 = test system: LOC_OS05G30820-cb001
# Summary of the method: as §1
# LOC_OS05G43570-cb004 = test system: LOC_OS05G43570-cb004
# Summary of the method: as §1
# LOC_OS06G16330-cb003 = test system: LOC_OS06G16330-cb003
# LOC_OS06G16330-cb003, sequence (as listed by the source): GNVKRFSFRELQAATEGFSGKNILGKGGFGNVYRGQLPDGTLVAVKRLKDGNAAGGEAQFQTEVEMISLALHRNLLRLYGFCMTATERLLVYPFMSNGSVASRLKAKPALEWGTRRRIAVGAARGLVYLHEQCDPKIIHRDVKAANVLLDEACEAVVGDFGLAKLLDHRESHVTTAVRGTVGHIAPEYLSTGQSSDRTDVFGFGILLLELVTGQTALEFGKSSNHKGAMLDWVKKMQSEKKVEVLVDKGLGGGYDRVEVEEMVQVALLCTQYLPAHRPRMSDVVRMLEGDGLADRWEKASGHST
# Summary of the method: as §1
# LOC_OS06G22820-cb001 = test system: T1, LOC_OS06G22820-cb001
# T1 sequence (whole entry): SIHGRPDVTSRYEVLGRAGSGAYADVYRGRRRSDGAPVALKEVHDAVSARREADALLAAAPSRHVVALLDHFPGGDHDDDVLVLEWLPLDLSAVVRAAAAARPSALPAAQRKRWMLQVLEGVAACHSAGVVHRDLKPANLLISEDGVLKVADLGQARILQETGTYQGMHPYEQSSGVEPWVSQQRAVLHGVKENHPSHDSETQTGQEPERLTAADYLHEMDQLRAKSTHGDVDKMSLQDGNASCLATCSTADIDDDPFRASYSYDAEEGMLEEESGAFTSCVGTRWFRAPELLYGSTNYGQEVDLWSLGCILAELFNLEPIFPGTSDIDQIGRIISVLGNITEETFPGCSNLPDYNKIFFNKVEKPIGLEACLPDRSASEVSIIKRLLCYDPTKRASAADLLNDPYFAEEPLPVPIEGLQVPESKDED
# Summary of the method: as §1
# LOC_OS07G06570-cb004 = test system: LOC_OS07G06570-cb004
# Summary of the method: as §1
# LOC_OS07G07230-cb001 = test system: LOC_OS07G07230-cb001
# Summary of the method: as §1
smiles,measurement,setting,value
NC1(c2ccc(-c3nc4ccn5c(=O)[nH]nc5c4cc3-c3ccccc3)cc2)CCC1,thermal shift delta Tm,LOC_OS04G57630-cb004,-0.22 °C
same,thermal shift delta Tm,LOC_OS05G07850-cb002,1.31 °C
same,thermal shift delta Tm,LOC_OS05G16824-cb004,-1.83 °C
same,thermal shift delta Tm,LOC_OS05G28520-cb001,0.28 °C
same,thermal shift delta Tm,LOC_OS05G30820-cb001,0.4 °C
same,thermal shift delta Tm,LOC_OS05G43570-cb004,0.14 °C
same,thermal shift delta Tm,LOC_OS06G16330-cb003,0.62 °C
same,thermal shift delta Tm,LOC_OS06G22820-cb001,0.61 °C
same,thermal shift delta Tm,LOC_OS07G06570-cb004,0.66 °C
same,thermal shift delta Tm,LOC_OS07G07230-cb001,0.17 °C
CNC(=O)c1nn(C)c2c1C(C)(C)Cc1cnc(Nc3ccc(N4CCN(C)CC4)cc3)nc1-2,thermal shift delta Tm,LOC_OS04G57630-cb004,3.76 °C
same,thermal shift delta Tm,LOC_OS05G07850-cb002,6.76 °C
same,thermal shift delta Tm,LOC_OS05G16824-cb004,7.67 °C
same,thermal shift delta Tm,LOC_OS05G28520-cb001,4.23 °C
same,thermal shift delta Tm,LOC_OS05G30820-cb001,0.45 °C
same,thermal shift delta Tm,LOC_OS05G43570-cb004,0.22 °C
same,thermal shift delta Tm,LOC_OS06G16330-cb003,4.37 °C
same,thermal shift delta Tm,LOC_OS06G22820-cb001,0.43 °C
same,thermal shift delta Tm,LOC_OS07G06570-cb004,0.26 °C
same,thermal shift delta Tm,LOC_OS07G07230-cb001,0.04 °C
O=C(O)c1ccc2c(c1)nc(Nc1cccc(Cl)c1)c1ccncc12 [Silmitasertib (CX-4945)],thermal shift delta Tm,LOC_OS04G57630-cb004,0.56 °C
same,thermal shift delta Tm,LOC_OS05G07850-cb002,8.41 °C
same,thermal shift delta Tm,LOC_OS05G16824-cb004,3.01 °C
same,thermal shift delta Tm,LOC_OS05G28520-cb001,0.57 °C
same,thermal shift delta Tm,LOC_OS05G30820-cb001,0.68 °C
same,thermal shift delta Tm,LOC_OS05G43570-cb004,0.46 °C
same,thermal shift delta Tm,LOC_OS06G16330-cb003,3.05 °C
same,thermal shift delta Tm,LOC_OS06G22820-cb001,0.65 °C
same,thermal shift delta Tm,LOC_OS07G06570-cb004,1.59 °C
same,thermal shift delta Tm,LOC_OS07G07230-cb001,0.82 °C
CC#CC(=O)Nc1ccc2ncnc(Nc3cccc(Br)c3)c2c1,thermal shift delta Tm,LOC_OS04G57630-cb004,1.19 °C
same,thermal shift delta Tm,LOC_OS05G07850-cb002,9.9 °C
same,thermal shift delta Tm,LOC_OS05G16824-cb004,-2.35 °C
same,thermal shift delta Tm,LOC_OS05G28520-cb001,0.85 °C
same,thermal shift delta Tm,LOC_OS05G30820-cb001,0.66 °C
same,thermal shift delta Tm,LOC_OS05G43570-cb004,0.95 °C
same,thermal shift delta Tm,LOC_OS06G16330-cb003,3.13 °C
same,thermal shift delta Tm,LOC_OS06G22820-cb001,0.56 °C
same,thermal shift delta Tm,LOC_OS07G06570-cb004,1.04 °C
same,thermal shift delta Tm,LOC_OS07G07230-cb001,0.05 °C
CN1CCN(c2ccc(-c3ccncc3-c3cc(F)c(O)c(F)c3)cc2)CC1,thermal shift delta Tm,LOC_OS04G57630-cb004,0.24 °C
same,thermal shift delta Tm,LOC_OS05G07850-cb002,3.75 °C
same,thermal shift delta Tm,LOC_OS05G16824-cb004,-0.65 °C
same,thermal shift delta Tm,LOC_OS05G28520-cb001,0.95 °C
same,thermal shift delta Tm,LOC_OS05G30820-cb001,0.41 °C
same,thermal shift delta Tm,LOC_OS05G43570-cb004,0.25 °C
same,thermal shift delta Tm,LOC_OS06G16330-cb003,1.09 °C
same,thermal shift delta Tm,LOC_OS06G22820-cb001,0.54 °C
same,thermal shift delta Tm,LOC_OS07G06570-cb004,0.48 °C
same,thermal shift delta Tm,LOC_OS07G07230-cb001,0.18 °C
Cn1cnc2c(F)c(Nc3ccc(Br)cc3Cl)c(C(=O)NOCCO)cc21 [Selumetinib (AZD6244)],thermal shift delta Tm,LOC_OS04G57630-cb004,-0.08 °C
same,thermal shift delta Tm,LOC_OS05G07850-cb002,-0.01 °C
same,thermal shift delta Tm,LOC_OS05G16824-cb004,-2 °C
same,thermal shift delta Tm,LOC_OS05G28520-cb001,0.43 °C
same,thermal shift delta Tm,LOC_OS05G30820-cb001,0.51 °C
same,thermal shift delta Tm,LOC_OS05G43570-cb004,0.42 °C
same,thermal shift delta Tm,LOC_OS06G16330-cb003,0.02 °C
same,thermal shift delta Tm,LOC_OS06G22820-cb001,0.61 °C
same,thermal shift delta Tm,LOC_OS07G06570-cb004,0.8 °C
same,thermal shift delta Tm,LOC_OS07G07230-cb001,0.42 °C
CC(C)(CCCCCC(O)CCCCCC(C)(C)C(=O)O)C(=O)O,thermal shift delta Tm,LOC_OS04G57630-cb004,0.04 °C
same,thermal shift delta Tm,LOC_OS05G07850-cb002,0.87 °C
same,thermal shift delta Tm,LOC_OS05G16824-cb004,0.14 °C
same,thermal shift delta Tm,LOC_OS05G28520-cb001,0.47 °C
same,thermal shift delta Tm,LOC_OS05G30820-cb001,0.38 °C
same,thermal shift delta Tm,LOC_OS05G43570-cb004,0.54 °C
same,thermal shift delta Tm,LOC_OS06G16330-cb003,-0.14 °C
same,thermal shift delta Tm,LOC_OS06G22820-cb001,0.48 °C
same,thermal shift delta Tm,LOC_OS07G06570-cb004,0.64 °C
same,thermal shift delta Tm,LOC_OS07G07230-cb001,-0.4 °C
CC(C)(CO)n1cc(C(=O)c2cncc(NC(=O)Cc3ccc(Cl)cn3)c2)c2cnc(N)nc21,thermal shift delta Tm,LOC_OS04G57630-cb004,0.34 °C
same,thermal shift delta Tm,LOC_OS05G07850-cb002,5.09 °C
same,thermal shift delta Tm,LOC_OS05G16824-cb004,-0.67 °C
same,thermal shift delta Tm,LOC_OS05G28520-cb001,0.14 °C
same,thermal shift delta Tm,LOC_OS05G30820-cb001,0.02 °C
same,thermal shift delta Tm,LOC_OS05G43570-cb004,0.18 °C
same,thermal shift delta Tm,LOC_OS06G16330-cb003,2.22 °C
same,thermal shift delta Tm,LOC_OS06G22820-cb001,0.45 °C
same,thermal shift delta Tm,LOC_OS07G06570-cb004,1.47 °C
same,thermal shift delta Tm,LOC_OS07G07230-cb001,0.34 °C
CC(C)NC(=O)C1CCC(n2c(NC(=O)c3ccc(F)cc3)nc3ccc(CN4CCC(C(C)(C)O)CC4)cc32)CC1 (stereo not given) [Belizatinib (TSR-011)],thermal shift delta Tm,LOC_OS04G57630-cb004,6.67 °C
same,thermal shift delta Tm,LOC_OS05G07850-cb002,8.98 °C
same,thermal shift delta Tm,LOC_OS05G16824-cb004,13 °C
same,thermal shift delta Tm,LOC_OS05G28520-cb001,4.12 °C
same,thermal shift delta Tm,LOC_OS05G30820-cb001,0.47 °C
same,thermal shift delta Tm,LOC_OS05G43570-cb004,0.09 °C
same,thermal shift delta Tm,LOC_OS06G16330-cb003,4.55 °C
same,thermal shift delta Tm,LOC_OS06G22820-cb001,0.48 °C
same,thermal shift delta Tm,LOC_OS07G06570-cb004,1.37 °C
same,thermal shift delta Tm,LOC_OS07G07230-cb001,0.49 °C
